Measured values published in PubChem BioAssay (EPA / NIEHS).
The source made the active and inactive calls. Rule for the calls: active = hit-call score of the fitted dose curve at least 0.9, where 1 is the maximum; inactive = score below 0.9.

Tests used:
[1] = ATG_ISRE_CIS: Attagene CIS-FACTORIAL HepG2 Assay for human Interferon Regulatory Factor 1 (IRF1) binding to an Interferon-Stimulated Response Element (ISRE) (AID 2282948); conditions: HepG2 ISRE cis-reporter (Attagene), mRNA transcription readout; actives raise or lower the signal
How it was run: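 Multiplexed mRNA reporter readout in human liver HepG2 cells: cis-element-driven reporters transfected, compound added for 24 h, transcripts amplified, fluorescently labelled and sized by capillary electrophoresis; curve fitting bidirectional against DMSO.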

[2] = ATG_M_32_CIS: Attagene CIS-FACTORIAL HepG2 Assay for M32 Transcription Factor (Internal Marker) (AID 2282949); conditions: HepG2 Attagene cis-factorial M32 reporter, mRNA; actives raise or lower the signal;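 note: background control marker of the multiplexed CIS panel rather than a real target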
How it was run: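 Using DMSO as baseline, bidirectional curve fits were applied to reporter mRNA signals. These came from transiently transfected HepG2 cells exposed for 24 h, with RNA analysed by RT-PCR, FAM primer extension, HpaI digestion and CE.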

[3] = target: Hypoxia-inducible factor 1-alpha (Homo sapiens) (UniProt Q16665); assay: ATG_HIF1a_CIS: Attagene CIS-FACTORIAL HepG2 Assay for human Hypoxia Inducible Factor 1 (HIF1A) (AID 2282951); conditions: HepG2 Attagene cis-factorial HIF1a reporter transcription; actives raise or lower the signal
Chain of Hypoxia-inducible factor 1-alpha (Homo sapiens) (Q16665 whole entry, looked up, the tested form may be a part): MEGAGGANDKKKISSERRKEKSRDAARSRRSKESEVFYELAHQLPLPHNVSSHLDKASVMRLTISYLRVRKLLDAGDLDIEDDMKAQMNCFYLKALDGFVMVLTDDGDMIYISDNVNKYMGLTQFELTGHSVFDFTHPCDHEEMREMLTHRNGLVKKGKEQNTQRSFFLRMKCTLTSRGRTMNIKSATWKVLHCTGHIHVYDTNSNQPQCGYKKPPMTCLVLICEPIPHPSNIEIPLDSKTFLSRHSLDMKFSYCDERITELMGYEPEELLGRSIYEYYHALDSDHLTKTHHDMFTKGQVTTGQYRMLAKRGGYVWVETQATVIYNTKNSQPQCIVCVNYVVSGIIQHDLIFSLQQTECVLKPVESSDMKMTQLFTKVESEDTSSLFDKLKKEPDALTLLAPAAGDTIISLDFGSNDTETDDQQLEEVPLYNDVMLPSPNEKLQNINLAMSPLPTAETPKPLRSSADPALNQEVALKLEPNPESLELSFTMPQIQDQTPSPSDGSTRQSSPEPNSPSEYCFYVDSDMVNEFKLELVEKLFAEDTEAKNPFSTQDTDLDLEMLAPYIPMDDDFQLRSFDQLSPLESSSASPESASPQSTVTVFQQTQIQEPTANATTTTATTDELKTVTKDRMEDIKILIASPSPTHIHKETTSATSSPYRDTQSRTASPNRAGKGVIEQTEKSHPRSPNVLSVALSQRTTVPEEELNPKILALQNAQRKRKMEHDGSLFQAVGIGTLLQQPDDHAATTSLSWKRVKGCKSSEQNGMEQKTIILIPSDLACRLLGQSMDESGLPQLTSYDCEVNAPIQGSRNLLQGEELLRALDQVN
How it was run: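 Transient MRTU transfection of human HepG2 liver cells, 24 h compound treatment, then total RNA isolation, oligo(dT) reverse transcription, PCR amplification, fluorescent labelling and capillary electrophoresis of reporter fragments. Gain or loss relative to DMSO.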

[4] = target: Hepatocyte nuclear factor 6 (Homo sapiens) (UniProt Q9UBC0); assay: ATG_HNF6_CIS: Attagene CIS-FACTORIAL HepG2 Assay for human Hepatocyte Nuclear Factor 6 (HNF6) (AID 2282952); conditions: HepG2 Attagene cis-factorial HNF6 reporter transcription; actives raise or lower the signal
Chain of Hepatocyte nuclear factor 6 (Homo sapiens) (Q9UBC0 whole entry, looked up, the tested form may be a part): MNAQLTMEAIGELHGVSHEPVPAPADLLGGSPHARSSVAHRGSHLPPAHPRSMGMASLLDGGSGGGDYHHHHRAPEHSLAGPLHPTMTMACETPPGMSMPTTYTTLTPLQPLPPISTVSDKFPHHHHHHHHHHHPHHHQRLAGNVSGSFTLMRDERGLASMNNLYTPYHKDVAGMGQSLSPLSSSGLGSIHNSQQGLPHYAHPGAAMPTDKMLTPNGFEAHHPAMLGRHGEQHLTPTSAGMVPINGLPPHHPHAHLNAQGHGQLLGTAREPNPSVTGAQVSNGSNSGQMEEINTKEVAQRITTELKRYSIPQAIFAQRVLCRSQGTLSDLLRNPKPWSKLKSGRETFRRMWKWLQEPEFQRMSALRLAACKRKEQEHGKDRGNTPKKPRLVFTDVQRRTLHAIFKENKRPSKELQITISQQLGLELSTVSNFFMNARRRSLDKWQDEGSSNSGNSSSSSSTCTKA
How it was run: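 Readout: fluorescent reporter-transcript fragments resolved by capillary electrophoresis after RT-PCR, reflecting endogenous factor activity in transfected HepG2. Exposure 24 h. Gain or loss of signal fitted bidirectionally against DMSO.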

[5] = target: Heat shock factor protein 1 (Homo sapiens) (UniProt Q00613); assay: ATG_HSE_CIS: Attagene CIS-FACTORIAL HepG2 Assay for human Heat Shock Transcription Factor 1 (HSE) (AID 2282953); conditions: HepG2 HSE cis-reporter, Attagene RNA transcription; actives raise or lower the signal
Chain of Heat shock factor protein 1 (Homo sapiens) (Q00613 whole entry, looked up): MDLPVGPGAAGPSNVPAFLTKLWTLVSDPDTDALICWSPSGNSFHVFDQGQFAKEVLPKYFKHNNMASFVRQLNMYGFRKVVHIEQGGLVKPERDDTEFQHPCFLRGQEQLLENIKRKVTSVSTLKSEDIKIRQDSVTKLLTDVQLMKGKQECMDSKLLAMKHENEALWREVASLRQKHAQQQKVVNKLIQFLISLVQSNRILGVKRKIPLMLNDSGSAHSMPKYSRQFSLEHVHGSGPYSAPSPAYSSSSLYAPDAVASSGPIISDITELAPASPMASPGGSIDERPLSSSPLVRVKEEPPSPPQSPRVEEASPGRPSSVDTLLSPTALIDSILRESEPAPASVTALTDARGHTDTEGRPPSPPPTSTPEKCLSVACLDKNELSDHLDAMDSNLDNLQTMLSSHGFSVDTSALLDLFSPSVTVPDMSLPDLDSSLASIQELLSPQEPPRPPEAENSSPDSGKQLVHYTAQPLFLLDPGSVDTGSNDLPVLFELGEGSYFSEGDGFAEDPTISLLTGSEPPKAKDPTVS
How it was run: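 Liver-derived HepG2 cells carry transiently introduced multiple reporter units governed by cis promoters. Reporter RNA measured 24 h post-dose through reverse transcription, PCR amplification, fluorescent labelling and capillary electrophoresis, normalised to DMSO.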

[6] = ATG_MRE_CIS: Attagene CIS-FACTORIAL HepG2 Assay for human Metal Responsive Element (MRE) (AID 2282954); conditions: HepG2 MRE cis-reporter transcription, Attagene multiplex; actives raise or lower the signal
How it was run: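 Multiplexed cis-reporter assay in human HepG2 liver cells, 24 h incubation with test chemical. Reporter transcripts measured by RT-PCR and capillary electrophoresis; values from bidirectional curve fitting versus DMSO.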

[7] = ATG_PBREM_CIS: Attagene CIS-FACTORIAL HepG2 Assay for human Phenobarbital-responsive Enhancer Module (PBREM) (AID 2282955); conditions: HepG2 PBREM cis-reporter, Attagene multiplexed transcription; actives raise or lower the signal
How it was run: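 Endogenous transcription factors in human liver HepG2 cells drive a PBREM cis-element reporter, whose transcript level after 24 h treatment is quantified by RT-PCR with capillary electrophoresis; activity fitted in both directions against DMSO.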

[8] = target: Paired box protein Pax-6 (Homo sapiens) (UniProt P26367); assay: ATG_Pax6_CIS: Attagene CIS-FACTORIAL HepG2 Assay for human Paired Box 6 (PAX6) (AID 2282956); conditions: HepG2 CIS-FACTORIAL PAX6 reporter transcription, RNA readout; actives raise or lower the signal
Chain of Paired box protein Pax-6 (Homo sapiens) (P26367 whole entry, looked up): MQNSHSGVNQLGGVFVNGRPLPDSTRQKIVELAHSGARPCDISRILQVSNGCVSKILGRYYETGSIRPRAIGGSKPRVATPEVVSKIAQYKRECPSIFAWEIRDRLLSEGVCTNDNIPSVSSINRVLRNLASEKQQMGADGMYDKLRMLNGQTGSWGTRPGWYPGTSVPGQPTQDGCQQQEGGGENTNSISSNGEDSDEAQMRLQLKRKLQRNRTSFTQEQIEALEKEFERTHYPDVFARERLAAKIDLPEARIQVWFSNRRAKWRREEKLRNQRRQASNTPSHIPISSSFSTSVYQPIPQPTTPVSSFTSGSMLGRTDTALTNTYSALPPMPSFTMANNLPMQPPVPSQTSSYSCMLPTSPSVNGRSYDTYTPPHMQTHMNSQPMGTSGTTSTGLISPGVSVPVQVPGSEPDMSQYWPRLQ
How it was run: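 Fluorescent RT-PCR products separated by capillary electrophoresis report PAX6-linked promoter mRNA in HepG2 cells 24 h post-dose. Curves fitted bidirectionally, DMSO as negative control.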

[9] = ATG_PPRE_CIS: Attagene CIS-FACTORIAL HepG2 Assay for human Peroxisome Proliferator-activated Response Element (PPRE) (AID 2282958); conditions: HepG2 PPRE cis-element reporter, Attagene transcription factor profiling; actives raise or lower the signal
How it was run: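 HepG2, transient MRTU transfection (cis promoter elements, endogenous TFs). 24 h dosing. RNA → oligo(dT) RT → PCR → 6-FAM primer extension → HpaI digest → CE. Bidirectional fit vs DMSO.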

[10] = ATG_RORE_CIS: Attagene CIS-FACTORIAL HepG2 Assay for human RAR-related Orphan Receptor Element (RORE) (AID 2282959); conditions: HepG2 Attagene cis-factorial RORE reporter, mRNA; actives raise or lower the signal
How it was run: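 Transient MRTU transfection of human HepG2 liver cells (FuGene 6); 24 h compound exposure; TriZol RNA, oligo(dT) RT, PCR, FAM labeling, HpaI cut, CE fragment analysis. DMSO = negative control/baseline.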

[11] = ATG_Sox_CIS: Attagene CIS-FACTORIAL HepG2 Assay for human SRY-box transcription factor (SOX) (AID 2282960); conditions: HepG2 Attagene cis-factorial SOX reporter, mRNA; actives raise or lower the signal
How it was run: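 Endogenous factor activity in human liver HepG2 cells carrying transfected cis-regulated reporter units. RNA taken 24 h post-dose, reverse-transcribed, PCR-amplified and sized by capillary electrophoresis. Gain or loss of signal fitted relative to DMSO.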

[12] = target: Transcription factor Sp1 (Homo sapiens) (UniProt P08047); assay: ATG_Sp1_CIS: Attagene CIS-FACTORIAL HepG2 Assay for human Specificity Protein 1 (Sp1) (AID 2282961); conditions: HepG2 Sp1 cis-reporter transcription, actives raise or lower the signal
Chain of Transcription factor Sp1 (Homo sapiens) (P08047 whole entry, looked up): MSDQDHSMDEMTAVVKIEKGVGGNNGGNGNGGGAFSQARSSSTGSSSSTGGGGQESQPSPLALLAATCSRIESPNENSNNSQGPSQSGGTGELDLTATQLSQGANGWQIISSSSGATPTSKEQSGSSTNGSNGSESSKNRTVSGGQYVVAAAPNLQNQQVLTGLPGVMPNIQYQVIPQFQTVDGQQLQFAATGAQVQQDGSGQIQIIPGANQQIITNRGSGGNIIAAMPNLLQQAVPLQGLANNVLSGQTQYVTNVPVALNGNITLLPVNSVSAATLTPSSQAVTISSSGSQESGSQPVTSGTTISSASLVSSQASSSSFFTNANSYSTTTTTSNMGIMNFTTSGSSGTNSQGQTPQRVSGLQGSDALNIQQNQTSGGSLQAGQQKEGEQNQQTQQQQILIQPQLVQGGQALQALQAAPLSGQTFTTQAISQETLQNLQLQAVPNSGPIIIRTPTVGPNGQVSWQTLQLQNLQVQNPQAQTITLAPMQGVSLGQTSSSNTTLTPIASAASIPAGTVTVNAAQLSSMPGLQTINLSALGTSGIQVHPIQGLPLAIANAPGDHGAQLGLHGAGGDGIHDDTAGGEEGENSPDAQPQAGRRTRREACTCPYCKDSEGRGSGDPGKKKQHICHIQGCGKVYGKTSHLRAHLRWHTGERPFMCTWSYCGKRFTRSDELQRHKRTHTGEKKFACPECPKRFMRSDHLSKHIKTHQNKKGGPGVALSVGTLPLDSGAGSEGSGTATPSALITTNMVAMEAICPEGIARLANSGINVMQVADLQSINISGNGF
How it was run: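 Transient MRTU-transfected HepG2, 24 h compound exposure. Total RNA → oligo(dT) RT → PCR of reporter → 6-FAM primer extension → HpaI digest → CE. Endpoint fitted both directions vs DMSO.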

[13] = ATG_SREBP_CIS: Attagene CIS-FACTORIAL HepG2 Assay for human Sterol Regulatory Element Binding (SREBP) (AID 2282962); conditions: HepG2 Attagene cis-factorial SREBP reporter, mRNA; actives raise or lower the signal
How it was run: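 Endogenous factor activity is measured in HepG2 through multiplexed reporter units under cis-element control. Following a 24 h incubation, reporter transcripts are reverse-transcribed, PCR-amplified and sized by capillary electrophoresis; activity is fitted in both directions relative to DMSO.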

[14] = ATG_TA_CIS: Attagene CIS-FACTORIAL HepG2 Assay for human TA Basal Promoter (AID 2282964); conditions: HepG2 Attagene CIS-factorial TA basal promoter reporter; actives raise or lower the signal
How it was run: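 Background internal-marker endpoint from a 52-component HepG2 cis-reporter panel. Cells treated 24 h; reporter transcripts quantified via RT-PCR and CE fluorescence against DMSO baseline.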

[15] = ATG_TCF_b_cat_CIS: Attagene CIS-FACTORIAL HepG2 Assay for human T-Cell-Factor with beta-catenin (TCF/b-cat) (AID 2282965); conditions: HepG2 TCF/beta-catenin cis-reporter transcription, actives raise or lower the signal
How it was run: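 Endogenous transcription factor activity is captured through cis-promoter reporter constructs transiently introduced into human HepG2 liver cells. Induced reporter mRNA is measured after 24 h and fitted bidirectionally relative to DMSO.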

[16] = ATG_GRE_CIS: Attagene CIS-FACTORIAL HepG2 Assay for human Glucocorticoid Response Elements (GRE) (AID 2282947); conditions: HepG2 GRE cis-reporter, Attagene multiplex mRNA; actives raise or lower the signal
How it was run: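 Multiplexed cis-reporter mRNA induction, HepG2, 24 h post-dose. RT-PCR, FAM-labelled, HpaI-digested amplicons by CE. Bidirectional fit vs DMSO.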

[17] = target: Signal transducer and activator of transcription 3 (Homo sapiens) (UniProt P40763); assay: ATG_STAT3_CIS: Attagene CIS-FACTORIAL HepG2 Assay for human Signal Transducer and Activator of Transcription 3 (STAT3) (AID 2282963); conditions: HepG2, Attagene cis-factorial STAT3 reporter transcription; actives raise or lower the signal
Chain of Signal transducer and activator of transcription 3 (Homo sapiens) (P40763 whole entry, looked up): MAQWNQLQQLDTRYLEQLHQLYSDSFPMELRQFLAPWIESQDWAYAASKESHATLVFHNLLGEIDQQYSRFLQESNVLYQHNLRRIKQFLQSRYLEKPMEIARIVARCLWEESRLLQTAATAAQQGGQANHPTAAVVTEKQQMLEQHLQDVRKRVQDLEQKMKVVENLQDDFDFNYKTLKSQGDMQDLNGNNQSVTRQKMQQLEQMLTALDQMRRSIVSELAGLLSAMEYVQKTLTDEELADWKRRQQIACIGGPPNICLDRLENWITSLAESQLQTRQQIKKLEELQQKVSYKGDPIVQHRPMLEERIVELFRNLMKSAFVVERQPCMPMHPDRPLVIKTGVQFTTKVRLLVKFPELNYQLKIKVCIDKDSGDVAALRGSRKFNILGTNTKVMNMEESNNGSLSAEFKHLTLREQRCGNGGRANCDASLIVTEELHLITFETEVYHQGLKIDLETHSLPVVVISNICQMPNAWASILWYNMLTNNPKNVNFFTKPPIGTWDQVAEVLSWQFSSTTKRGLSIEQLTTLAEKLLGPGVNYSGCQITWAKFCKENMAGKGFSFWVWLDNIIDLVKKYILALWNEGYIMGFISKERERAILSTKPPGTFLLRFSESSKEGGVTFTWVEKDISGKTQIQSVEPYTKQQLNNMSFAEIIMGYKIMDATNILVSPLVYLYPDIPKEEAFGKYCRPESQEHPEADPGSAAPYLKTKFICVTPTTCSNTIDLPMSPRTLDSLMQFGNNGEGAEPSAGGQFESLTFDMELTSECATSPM
How it was run: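 Cis-factorial format: endogenous transcription factors in HepG2 drive transfected reporter units. After 24 h treatment, reporter RNA was reverse-transcribed, amplified, FAM-labelled and HpaI-digested before CE analysis; activity scored in both directions against DMSO.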

[18] = ATG_PXRE_CIS: Attagene CIS-FACTORIAL HepG2 Assay for human Pregnane X Receptor Element (PXRE) (AID 2282957); conditions: HepG2 Attagene CIS-FACTORIAL PXRE reporter, mRNA; actives raise or lower the signal
How it was run: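 Read-out: fluorescence of reporter-specific RT-PCR products resolved by capillary electrophoresis, fitted bidirectionally relative to DMSO. Human HepG2 liver cells carried transfected cis-promoter reporter units and were exposed to chemicals for 24 h.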

[19] = ATG_M_06_CIS: Attagene CIS-FACTORIAL HepG2 Assay for M06 Transcription Factor (Internal Marker) (AID 2282950); conditions: HepG2 Attagene CIS-FACTORIAL M06 internal marker reporter; actives raise or lower the signal
How it was run: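 Cells (HepG2, transiently carrying cis-driven reporter units) receive chemical for 24 h before RNA isolation. Reporter cDNA is PCR-amplified, FAM-labelled by primer extension, HpaI-digested and sized on a capillary analyser.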

Measured: AC50

CC(O)CCO (stereo unspecified)
not listed: [16] | [17] | [18] | [19]
inactive: all other assays above

CCOc1cccc(C2(N3CCN(c4ccccc4)CC3)CCC(C)CC2)c1 (stereo unspecified)
not listed: [5] | [9] | [18] | [19]
inactive: all other assays above

Cc1ccc(N)cc1
not listed: [9] | [16] | [17] | [19]
inactive: all other assays above

Brc1ccc(Oc2ccccc2)cc1
active: [1] 100 µM | [12] 100 µM | [13] 149 µM
not listed: [7] | [17] | [18] | [19]
inactive: all other assays above

O=[N+]([O-])c1ccc(Oc2ccc(Cl)cc2Cl)cc1
active: [6] 50.1 µM | [7] 22.5 µM | [8] 31.9 µM | [10] 27.5 µM | [14] 39.7 µM
not listed: [17] | [18] | [19]
inactive: all other assays above

O=Cc1ccco1
not listed: [7] | [9] | [16] | [17] | [18]
inactive: all other assays above

CO[C@@H]1[C@H](OC(=O)NC(=O)CCl)CC[C@]2(CO2)[C@H]1[C@@]1(C)O[C@@H]1CC=C(C)C
active: [18] 0.293 µM | [15] 39.5 µM
not listed: [17] | [19]
inactive: all other assays above

CCCCC(CC)COC(=O)c1ccc(C(=O)OCC(CC)CCCC)c(C(=O)OCC(CC)CCCC)c1 (stereo unspecified)
not listed: [18] | [19]
inactive: all other assays above

C=CCc1ccc2c(c1)OCO2
not listed: [9] | [16]
inactive: all other assays above

[Cl-].[Cl-].[Hg+2]
active: [3] 33.4 µM | [13] 51 µM
not listed: [7] | [9] | [16] | [17]
inactive: all other assays above

C[N+](C)(C)CC1CO1 (stereo unspecified)
not listed: [7] | [16]
inactive: all other assays above

[O-][Cl+]O
not listed: [7] | [19]
inactive: all other assays above

c1ccc(C2CO2)cc1 (stereo unspecified)
not listed: [7] | [18] | [19]
inactive: all other assays above
